From PubChem BioAssay (NCATS) come the findings set out here.

The structures appear in SMILES notation. “And” between values parts separate entries of the source, which are not always exact repeats. Equal entries are not always repeated. Results filed as inconclusive are left out. The source made the active and inactive calls. Unless noted, the call rests on the fitted dose curve; in most records, active means well fitted curve in the direction sought with a large enough effect; inconclusive means small, poorly fitted or top-dose-only effect, or another doubt; inactive means no such curve, though single readings can be large; an effect the other way counts as inactive or inconclusive.

A short description of assay [1]: qHTS for differential inhibitors of proliferation of Plasmodium falciparum line HB3 (AID 1886).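 Further: parasites grown with compound for 72 h before SYBR Green readout.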 Further: potency means the concentration at half of the fitted maximal effect. The note with it: Potency: Plasmodium falciparum HB3 proliferation inhibition. (In general: qHTS replaces the single test concentration by a dilution series.)
Assay [2] concerns the target Ferritin light chain (Equus caballus) (UniProt P02791). In words: qHTS Validation Assay for Identification of Novel General Anesthetics (AID 2323). Further: series mostly up to about 77 µM. In a few lines: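 Competitive displacement of the profluorescent anesthetic 1-AMA (50% saturated, PBS) from 10 uM apoferritin, 10 min, room temperature. Activity is normalized 380/535 nm fluorescence; concentration-response fitted with a four-parameter Hill equation.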

Assay [3] deals with ATP-dependent DNA helicase Q1 (Homo sapiens) (UniProt P46063). The assay is described as follows: qHTS Validation Assay for Inhibitors of RecQ-Like Dna Helicase 1 (RECQ1) (AID 2353). Put shortly: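 50 nM RECQ1T1 preincubated 15 min with compound in Tris pH 8.0 buffer with MgCl2, DTT, Tween-20 and 2.5 ug/ml poly(dI-dC); started with 200 nM TAMRA/BHQ-2 forked duplex and 2 mM ATP. Unwinding read as fluorescence (525/598 nm), two reads 2 h apart.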

Assay [4] addresses RecQ-like DNA helicase BLM (Homo sapiens) (UniProt P54132). In words: qHTS Validation Assay for Inhibitors of Bloom's syndrome helicase (BLM) (AID 2364). Put shortly: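 50 nM BLM preincubated 15 min at room temperature with compound in pH 8.0 Tris buffer containing 2.5 ug/ml poly(dI-dC); started with 200 nM TAMRA/BHQ-2 forked duplex and 2 mM ATP (final). Unwinding read as TAMRA fluorescence increase, two reads 2 h apart.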

Assay [5] in a line: Cytometric Cell-Based qHTS for Inhibitors of the mTORC1 Signaling Pathway in MEF (Tsc2-/-, p53-/-) Cells (AID 2660).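 Further: percent of cells above a phospho-rpS6 to PI ratio cutoff in each well; series mostly up to about 38 µM.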 Put shortly: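 Immunofluorescence qHTS of rpS6 Ser235/236 phosphorylation: MEFs (Tsc2-/-, p53-/-) treated 24 h, 37 C, in DMEM + 10% FBS. Alexa-488 signal normalized to PI count, referenced to rapamycin (7.5 nM) and DMSO; PI cell number recorded for viability.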

Assay [6] can be described thus: High Content Imaging Cell-Based qHTS for Inhibitors of the mTORC1 Signaling Pathway in MEF (Tsc2-/-, p53-/-) Cells (AID 2666). Put shortly: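 Phospho-rpS6 (Ser235/236) immunofluorescence, normalized and scored as % positive cells using rapamycin and DMSO controls, was read in empty-vector Tsc2-/-, p53-/- MEFs after 24 h compound exposure at 37 C; propidium iodide counted cells.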

A short description of assay [7]: High Content Imaging Cell-Based qHTS for Inhibitors of the mTORC1 Signaling Pathway in MEF Cells (AID 2667).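 Further: Tsc2-/- p53-/- MEFs stably re-expressing wild-type Tsc2 exposed 24 h; series mostly up to about 38 µM.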 Put shortly:
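WT MEFs (Tsc2-/-, p53-/- re-expressing Tsc2), in DMEM + 10% FBS, were treated with compound for 24 h at 37 C. Cells were then fixed and stained for phospho-rpS6 Ser235/236 with propidium iodide as cell count. Values are % positive cells, with thresholds set against rapamycin-treated cells.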

Assay [8] in a line: Cytometry Cell-Based qHTS for Inhibitors of the mTORC1 Signaling Pathway in MEF cells (AID 2668).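 Further: Tsc2-/- p53-/- mouse embryonic fibroblasts stably re-expressing wild-type Tsc2; percent cells positive for phospho-rpS6 Ser235/236 relative to propidium iodide stain; series mostly up to about 38 µM.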 Put shortly: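 Phospho-rpS6 (Ser235/236) immunofluorescence over PI signal, scored as % positive cells using thresholds from 7.5 nM rapamycin and DMSO wells, after 24 h compound exposure of WT-Tsc2-rescued Tsc2-/-, p53-/- MEFs. PI cell count recorded for viability.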
Assay [9] can be described thus: Validation screen for small molecules that induce DNA re-replication in MCF 10A normal breast cells (AID 463097). Further: nearly all actives have a fitted effect of over 60% in size. In a few lines:
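Read-out is Hoechst total nuclear intensity by fluorescence scanning imager, flagging increased high-DNA-content nuclei. Compounds were incubated with MCF 10A cells for 48 hr (37 C, 5% CO2) before 40 min staining.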

Assay [10] deals with Ubiquitin carboxyl-terminal hydrolase 2 (Homo sapiens) (UniProt O75604). The assay is described as follows: qHTS Validation Assay for Inhibitors of Ubiquitin-specific Protease USP2a Using CHOP2 as the Reporter (AID 463106). In a few lines: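 USP2 core (10 nM final) was preincubated with compound 30 min at RT in pH 8.0 Tris/CaCl2/beta-ME/CHAPS buffer. Ub-CHOP2 and reporter substrate (25 nM final each) were then added, with fluorescence (Ex 485/Em 531) read after 60 min. Data were normalized to NEM full inhibition and fitted to concentration-response curves.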

For assay [11], the target named is DNA polymerase III PolC-type (Bacillus subtilis (strain 168)) (UniProt P13267). In words: qHTS Validation Assay for the Inhibitors of DNA Replication in Gram-Positive Bacteria (AID 485295).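 Further: reconstituted holoenzyme with PolC plus beta clamp SSB and primase; PicoGreen fluorescence of double-stranded DNA made on primed circular M13 template; series mostly up to about 57 µM.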 Put shortly:
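Double-stranded DNA product detected by PicoGreen fluorescence after EDTA quench. Compound incubated with B. subtilis holoenzyme (PolC, beta subunit, SSB, primase) before substrate addition; primed replication of M13Gori with dNTPs and NTPs at room temperature; DMSO defines 0% inhibition.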

Assay [12] concerns the target Tumor susceptibility gene 101 protein (Homo sapiens) (UniProt Q99816). In words: qHTS Validation Assay for Iinhibitors of HIV-1 Budding by Blocking the Interaction of PTAP/TSG101 (AID 485342; calls by dose curve). Put shortly: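 Fluorescence polarization of 50 nM FITC-PTAP peptide bound to 10 uM Tsg101 binding domain was read after 20 min room-temperature incubation with compounds, in 10 mM HEPES pH 7.5, 0.15 M NaCl, 0.01% Tween 20.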

A short description of assay [13]: qHTS Validation Assay to Find Inhibitors of Chronic Active B-Cell Receptor Signaling (AID 485345; active means well fitted curve in the direction sought with a large enough effect in the main read-out, with a control signal flat, not every such curve was filed as active). In a few lines:
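TMD8 ABC-DLBCL cells stably carrying doxycycline-inducible IkappaBalpha–green luciferase fusion plus unfused red luciferase; compounds 46 uM to 3 nM, 4 h at 37C with doxycycline. Corrected green/red luminescence ratio normalized to 10 uM MG-132 and basal cell wells; curves fitted.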

Assay [14] concerns the target Beta-2 adrenergic receptor (Homo sapiens) (UniProt P07550). The assay is described as follows: qHTS validation assay of beta-arrestin-biased ligands of beta2-adrenergic receptor (AID 485366). In a few lines: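 Arrestin-recruitment (Tango) reporter: ligand-bound beta2-AR recruits beta-arrestin, releasing tTA, which upregulates luciferase. Titrations of up to 46 microM incubated 18 hr at 37 degrees C before luminescent readout.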

A short description of assay [15]: Quantitative high throughput screen for delayed death inhibitors of the malarial parasite plastid, 48 hour incubation (AID 488752). Further: nearly all actives have a fitted effect of over 65% in size. Put shortly: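 One parasite generation (48 h, 37 C, 5% CO2) of luciferase-reporter P. falciparum in erythrocytes is run with test compound; decreased luminescence indicates inhibited growth.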
Assay [16] concerns the target Thioredoxin reductase 1, cytoplasmic (Rattus norvegicus) (UniProt O89049). The assay is described as follows: qHTS Assay for Substrates of Mammalian Selenoprotein Thioredoxin Reductase 1 (TrxR1) (AID 488772).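 Further: NADPH fluorescence in the first read after selenite addition and not the 8 min delta; series mostly up to about 57 µM; a drop in NADPH fluorescence below the no-compound background marks a TrxR1 substrate.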 In a few lines: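 Quantitative HTS in Tris-HCl buffer at pH 7.5 with EDTA and Tween-20, using rat TrxR1, 400 uM NADPH and 400 uM selenite (final). A fall in initial NADPH fluorescence relative to background marked substrate behaviour.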

The target of assay [17] is ATP-dependent 6-phosphofructokinase (Trypanosoma brucei brucei) (UniProt O15648). In words: qHTS Validation Assay to Find Inhibitors of T. brucei phosphofructokinase (AID 485368). The note with it: outcome: dose series up to 57.5 µM. In a few lines:
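Steps: substrate mix (0.5 mM F6P, 0.1 mM ATP, MgCl2, TEA pH 8.0); compound; 1.25 nM T. brucei PFK; 45 min RT; ATP depletion 10 min; ADP-to-ATP detection 10 min; luminescence read; curve fitting and classification.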

Assay [18] in a line: Quantitative high throughput screen for delayed death inhibitors of the malarial parasite plastid, 96 hour incubation (AID 488745). Further: nearly all actives have a fitted effect of over 70% in size. Further: potency means the concentration at half of the fitted maximal effect. Put shortly: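 Growth of reporter-bearing P. falciparum in red cells is measured after 96 h with compound, covering two erythrocytic cycles. Luminescence from the integrated luciferase serves as the growth signal.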
Assay [19] can be described thus: qHTS Assay for Modulators of Human Peripheral Myelin Protein 22 (PMP22) Expression/Activity (AID 1967; active means well fitted curve in the direction sought with a large enough effect in the signal ratio; the % refers to the signal ratio). Put shortly:
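Readout is the corrected green/red luminescence ratio after 24 h compound exposure, normalised to untreated cells (0%). Engineered MSC80 mouse Schwann cells express green luciferase from the mouse Pmp22 promoter and red luciferase from EF-alpha as internal control.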

Sequence of Ferritin light chain (Equus caballus) (P02791 2-175 limits assumed): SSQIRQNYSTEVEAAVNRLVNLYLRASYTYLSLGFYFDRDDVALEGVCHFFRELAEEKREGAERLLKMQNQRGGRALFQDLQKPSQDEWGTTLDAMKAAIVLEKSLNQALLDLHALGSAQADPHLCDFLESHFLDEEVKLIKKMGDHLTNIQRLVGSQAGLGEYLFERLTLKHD
Sequence of Thioredoxin reductase 1, cytoplasmic (Rattus norvegicus) (O89049 whole entry, looked up): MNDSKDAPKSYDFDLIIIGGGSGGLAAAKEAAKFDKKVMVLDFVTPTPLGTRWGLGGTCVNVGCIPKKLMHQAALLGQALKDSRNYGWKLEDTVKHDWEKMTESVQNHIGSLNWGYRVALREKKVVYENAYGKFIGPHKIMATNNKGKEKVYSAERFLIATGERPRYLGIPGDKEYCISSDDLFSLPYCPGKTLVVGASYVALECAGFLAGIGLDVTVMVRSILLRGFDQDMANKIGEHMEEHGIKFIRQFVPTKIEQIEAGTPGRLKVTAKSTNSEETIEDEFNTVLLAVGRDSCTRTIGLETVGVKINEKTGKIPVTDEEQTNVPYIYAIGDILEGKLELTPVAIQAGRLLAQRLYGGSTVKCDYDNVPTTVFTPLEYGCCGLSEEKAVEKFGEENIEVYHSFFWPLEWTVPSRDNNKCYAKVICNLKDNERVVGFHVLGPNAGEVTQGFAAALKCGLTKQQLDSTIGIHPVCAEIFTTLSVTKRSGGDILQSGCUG
Sequence of ATP-dependent DNA helicase Q1 (Homo sapiens) (P46063 whole entry, looked up): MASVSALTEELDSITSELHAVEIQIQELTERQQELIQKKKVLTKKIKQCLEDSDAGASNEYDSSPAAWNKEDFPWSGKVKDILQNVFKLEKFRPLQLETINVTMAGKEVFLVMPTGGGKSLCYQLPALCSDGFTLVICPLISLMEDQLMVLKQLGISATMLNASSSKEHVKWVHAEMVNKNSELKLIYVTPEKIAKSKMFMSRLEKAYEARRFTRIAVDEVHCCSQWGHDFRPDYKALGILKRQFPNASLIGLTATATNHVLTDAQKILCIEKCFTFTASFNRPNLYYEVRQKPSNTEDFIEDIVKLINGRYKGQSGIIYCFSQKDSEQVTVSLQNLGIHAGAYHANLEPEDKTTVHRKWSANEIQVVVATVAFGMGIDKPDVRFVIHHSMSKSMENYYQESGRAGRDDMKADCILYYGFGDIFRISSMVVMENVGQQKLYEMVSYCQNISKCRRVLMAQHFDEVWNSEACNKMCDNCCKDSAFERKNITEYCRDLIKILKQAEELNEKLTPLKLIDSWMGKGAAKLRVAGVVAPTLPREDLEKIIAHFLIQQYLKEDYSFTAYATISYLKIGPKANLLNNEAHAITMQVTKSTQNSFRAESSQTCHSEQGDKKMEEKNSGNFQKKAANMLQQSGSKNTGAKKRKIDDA
Sequence of Tumor susceptibility gene 101 protein (Homo sapiens) (Q99816 whole entry, looked up, the tested form may be a part): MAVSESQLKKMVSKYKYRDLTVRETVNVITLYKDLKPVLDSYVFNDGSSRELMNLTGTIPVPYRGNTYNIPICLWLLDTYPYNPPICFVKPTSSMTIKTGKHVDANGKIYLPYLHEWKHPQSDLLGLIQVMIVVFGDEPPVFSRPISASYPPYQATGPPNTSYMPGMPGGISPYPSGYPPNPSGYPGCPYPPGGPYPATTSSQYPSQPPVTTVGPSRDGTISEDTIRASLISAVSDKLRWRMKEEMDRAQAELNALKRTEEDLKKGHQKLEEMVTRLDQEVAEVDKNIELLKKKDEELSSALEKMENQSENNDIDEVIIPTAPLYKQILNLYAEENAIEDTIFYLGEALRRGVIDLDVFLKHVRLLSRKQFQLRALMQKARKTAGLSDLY
Sequence of ATP-dependent 6-phosphofructokinase (Trypanosoma brucei brucei) (O15648 whole entry, looked up): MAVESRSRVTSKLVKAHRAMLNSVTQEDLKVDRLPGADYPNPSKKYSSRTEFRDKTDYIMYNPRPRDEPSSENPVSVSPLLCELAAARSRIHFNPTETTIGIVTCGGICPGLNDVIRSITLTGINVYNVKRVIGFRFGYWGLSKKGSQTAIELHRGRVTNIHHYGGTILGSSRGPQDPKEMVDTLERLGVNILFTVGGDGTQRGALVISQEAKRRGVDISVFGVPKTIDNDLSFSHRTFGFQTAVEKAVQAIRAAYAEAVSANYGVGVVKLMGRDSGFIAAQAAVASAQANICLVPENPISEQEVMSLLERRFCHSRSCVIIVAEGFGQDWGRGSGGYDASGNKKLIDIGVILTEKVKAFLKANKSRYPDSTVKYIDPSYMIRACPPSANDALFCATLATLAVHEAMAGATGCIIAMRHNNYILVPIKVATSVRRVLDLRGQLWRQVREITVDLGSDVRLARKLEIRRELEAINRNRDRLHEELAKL
Sequence of DNA polymerase III PolC-type (Bacillus subtilis (strain 168)) (P13267 whole entry, looked up): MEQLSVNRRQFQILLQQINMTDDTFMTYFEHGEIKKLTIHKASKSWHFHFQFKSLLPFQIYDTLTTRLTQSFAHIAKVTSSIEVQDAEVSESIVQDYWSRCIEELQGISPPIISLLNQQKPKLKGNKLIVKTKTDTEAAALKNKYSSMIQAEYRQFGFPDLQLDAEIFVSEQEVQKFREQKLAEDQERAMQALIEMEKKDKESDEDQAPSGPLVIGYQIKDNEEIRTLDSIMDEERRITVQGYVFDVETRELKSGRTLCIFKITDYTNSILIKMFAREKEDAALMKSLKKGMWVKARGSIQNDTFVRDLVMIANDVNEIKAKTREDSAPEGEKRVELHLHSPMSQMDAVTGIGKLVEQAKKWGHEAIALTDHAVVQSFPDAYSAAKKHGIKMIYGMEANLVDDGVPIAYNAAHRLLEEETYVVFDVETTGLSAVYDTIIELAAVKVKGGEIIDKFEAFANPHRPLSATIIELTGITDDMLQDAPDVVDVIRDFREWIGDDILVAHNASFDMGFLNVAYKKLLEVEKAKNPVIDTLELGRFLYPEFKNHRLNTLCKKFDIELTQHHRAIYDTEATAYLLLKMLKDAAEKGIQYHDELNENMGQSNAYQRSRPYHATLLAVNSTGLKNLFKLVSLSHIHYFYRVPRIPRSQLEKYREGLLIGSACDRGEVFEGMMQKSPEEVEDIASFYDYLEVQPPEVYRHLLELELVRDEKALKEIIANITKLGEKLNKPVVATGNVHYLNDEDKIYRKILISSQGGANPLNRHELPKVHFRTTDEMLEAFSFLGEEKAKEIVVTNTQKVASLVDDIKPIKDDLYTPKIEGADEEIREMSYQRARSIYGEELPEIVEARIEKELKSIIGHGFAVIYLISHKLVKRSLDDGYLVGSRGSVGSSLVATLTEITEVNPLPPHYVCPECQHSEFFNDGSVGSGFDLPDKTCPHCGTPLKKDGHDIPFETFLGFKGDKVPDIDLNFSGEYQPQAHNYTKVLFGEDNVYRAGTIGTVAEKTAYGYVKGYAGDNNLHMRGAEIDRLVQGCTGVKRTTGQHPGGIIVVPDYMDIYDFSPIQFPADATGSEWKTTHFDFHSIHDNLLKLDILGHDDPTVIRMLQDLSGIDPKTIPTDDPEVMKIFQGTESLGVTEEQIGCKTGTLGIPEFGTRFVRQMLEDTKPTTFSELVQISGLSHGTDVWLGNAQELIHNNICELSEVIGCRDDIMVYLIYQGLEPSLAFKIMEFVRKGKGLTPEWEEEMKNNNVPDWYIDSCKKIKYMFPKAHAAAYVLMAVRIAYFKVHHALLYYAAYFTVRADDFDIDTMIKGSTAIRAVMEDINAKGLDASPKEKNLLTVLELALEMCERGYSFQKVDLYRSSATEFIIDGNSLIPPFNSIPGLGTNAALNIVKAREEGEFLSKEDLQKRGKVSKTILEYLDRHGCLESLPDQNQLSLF
Sequence of Ubiquitin carboxyl-terminal hydrolase 2 (Homo sapiens) (O75604 whole entry, looked up): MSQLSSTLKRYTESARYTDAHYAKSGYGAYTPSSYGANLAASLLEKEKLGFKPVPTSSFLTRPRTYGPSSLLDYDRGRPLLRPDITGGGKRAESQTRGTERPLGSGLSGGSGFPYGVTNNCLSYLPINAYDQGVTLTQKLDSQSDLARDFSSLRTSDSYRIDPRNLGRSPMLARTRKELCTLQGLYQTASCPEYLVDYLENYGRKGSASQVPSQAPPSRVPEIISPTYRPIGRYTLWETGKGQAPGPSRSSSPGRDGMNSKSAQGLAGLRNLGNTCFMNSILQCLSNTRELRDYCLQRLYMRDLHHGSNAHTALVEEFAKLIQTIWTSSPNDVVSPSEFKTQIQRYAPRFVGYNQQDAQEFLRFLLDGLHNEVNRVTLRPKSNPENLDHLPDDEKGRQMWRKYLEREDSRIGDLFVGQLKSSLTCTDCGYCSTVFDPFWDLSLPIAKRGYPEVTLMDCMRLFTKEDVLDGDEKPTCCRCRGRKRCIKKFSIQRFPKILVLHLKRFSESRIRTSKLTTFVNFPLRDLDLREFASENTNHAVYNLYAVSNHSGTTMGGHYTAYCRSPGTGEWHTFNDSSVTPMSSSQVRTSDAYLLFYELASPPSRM
Sequence of Beta-2 adrenergic receptor (Homo sapiens) (P07550 whole entry, looked up): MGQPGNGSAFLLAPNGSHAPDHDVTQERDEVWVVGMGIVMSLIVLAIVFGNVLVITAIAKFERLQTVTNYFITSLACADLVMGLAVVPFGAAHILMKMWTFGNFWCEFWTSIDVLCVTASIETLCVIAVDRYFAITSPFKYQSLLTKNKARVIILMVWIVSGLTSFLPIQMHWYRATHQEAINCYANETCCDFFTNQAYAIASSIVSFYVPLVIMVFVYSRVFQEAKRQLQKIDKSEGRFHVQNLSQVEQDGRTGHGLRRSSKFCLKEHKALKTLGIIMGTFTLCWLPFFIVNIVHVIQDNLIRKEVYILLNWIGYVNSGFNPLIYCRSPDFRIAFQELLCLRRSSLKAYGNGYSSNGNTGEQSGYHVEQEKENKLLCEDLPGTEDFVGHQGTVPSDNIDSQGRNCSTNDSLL

Take `CC(C)NNC(=O)c1ccncc1`: the Potency entry in assay [1], in assay [3], in assay [4], in assay [6], in assay [7] and in assay [8] was “inactive” in each case. The Potency result in assay [9], in [11], in [13] and in [15] was “inactive” throughout. In addition, the compound was called inactive in assay [2], in assay [5], in assay [10], in assay [12], in assay [14] and in assay [16].
Turning to `CNCCC(Oc1ccccc1OC)c1ccccc1` (stereo unspecified), the Potency entry in assay [1], in assay [3], in assay [4], in [6], in assay [7] and in assay [8] was “inactive” each time. Further, the Potency entry in [9], in [11], in assay [13], in assay [18] and in assay [15] was “inactive” in each case. The call in assay [2], in [5], in assay [10], in assay [12], in assay [14] and in [17] was inactive. The outcome in assay [16] was inactive.
Take `OCCN1CCN(CCCN2c3ccccc3C=Cc3ccccc32)CC1`: the Potency in assay [1] is 8.91 µM (active) and 12.6 µM (active); in assay [18], 13.1 µM (active). The call in assay [2], in assay [5], in assay [10], in assay [12] and in assay [14] was inactive. The Potency result in [3], in assay [4], in [6], in [7], in assay [8] and in assay [9] was “inactive” in each case. Moreover, the Potency result in [11] and in assay [13] was “inactive” throughout.
Consider `CC(C(=O)O)c1ccc(CC2CCCC2=O)cc1` (stereo unspecified), for which the Potency result in assay [1], in [4], in [6], in assay [7], in assay [8] and in assay [9] was “inactive” throughout. Further, the Potency result in assay [11], in assay [13], in assay [18] and in assay [15] was “inactive” each time. Besides, the compound was called inactive in assay [19], in assay [2], in [5], in assay [10], in assay [12] and in assay [14].
For the compound `Nc1c2c(nc3ccccc13)CCCC2O` (stereo unspecified), the Potency entry in assay [1], in assay [3], in [4], in assay [6], in [7] and in assay [8] was “inactive” each time. The Potency entry in assay [9], in [11], in assay [13], in assay [18] and in [15] was “inactive” in each case. The result in [2], in [5], in assay [10], in assay [12], in assay [14] and in assay [16] was inactive.
For `C[C@H](CS)C(=O)N1CCC[C@H]1C(=O)O`, the Potency result in [1], in assay [3], in [4], in [6], in assay [7] and in [8] was “inactive” each time. In addition, the Potency result in assay [9], in assay [11], in assay [13], in [18] and in [15] was “inactive” each time. The compound was classed as inactive in [2], in assay [5], in assay [12], in [14] and in assay [17].
Take `CN(C)C(=O)Oc1cccc([N+](C)(C)C)c1`: the Potency result in assay [1], in assay [3], in assay [4], in assay [6], in assay [7] and in assay [8] was “inactive” throughout. Moreover, the Potency entry in [9], in [11] and in assay [13] was “inactive” in each case. Also, the compound was called inactive in assay [2], in [5], in assay [10], in [12], in assay [14] and in assay [17]. Also, the compound was classed as inactive in [16].
For `O=c1[nH]c(=O)n([C@H]2C[C@H](O)[C@@H](CO)O2)cc1Br`, the Potency result in assay [1], in [3], in [4], in assay [6], in assay [7] and in assay [9] was “inactive” throughout. For the same compound, the Potency result in assay [11], in assay [13], in [18] and in [15] was “inactive” throughout. Also, the outcome in [2], in assay [5], in [10], in assay [12], in [14] and in assay [17] was inactive. For the same compound, the compound was called inactive in assay [16].
